From PubChem BioAssay (NCI) come the findings set out here.

This is part of a sample that, as a whole, favours compounds with a hit. Of some 83,000 tested, about 20% had one in any assay.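 Plates (96-well) were seeded with cells, treated with compound at one concentration, and incubated for 48 hours before percent growth was determined.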 Active and inactive are the calls of the source. Rule for the calls: active = growth percent below 10; inactive = the rest.

For the first assay, the system named is K-562 leukemia. Briefly: NCI-60 one-dose screen, 48 h (100 = growth as untreated, 0 = no growth, -100 = all killed). Particulars: 10 µM unless noted.
On to `Cc1ccc(Cl)cc1NC(=O)c1cc2ccccc2cc1O`, for which the growth was -33.7% (active).

Take `COc1ccc(NC(=O)CSc2nc(C)c(C(C)=O)n2-c2ccc([N+](=O)[O-])cc2)cc1`: the growth is 96.6% (inactive).

As to `O=C(NC(Cc1nnc2n(Cc3ccccc3)c(=O)c3c4c(sc3n12)CCCC4)c1ccc(Cl)cc1)c1ccccc1` (stereo unspecified), the growth was 91.9% (inactive).

Take `COc1cc(C2CC(=O)Nc3c2c(C)nn3-c2nc3ccccc3[nH]2)c(OC)c(OC)c1OC` (stereo unspecified): the growth was 20.5% (inactive).

As to `Cn1c(-c2c(N)n(Cc3ccc(C(F)(F)F)cc3)c3nc(C#N)c(C#N)nc23)nc2ccccc21`, the growth is -30.7% (active).

With `N#Cc1c(-c2ccccc2)cc(-c2ccc(Nc3nc(Nc4ccc(F)cc4)nc(Nc4ccc(F)cc4)n3)cc2)nc1N`, the growth is 88.8% (inactive).

With `Cc1c(O)cc(-c2cnc(N/N=C\c3ccc(Cl)cc3)s2)c(O)c1C`, the growth was 72.2% (inactive).

For the compound `COc1ccc2c(c1)O/C(=C\c1cccc(OCC(=O)Nc3nc4ccccc4s3)c1)C2=O`, the growth is 5.15% (active).

As for `Cn1c2c(c3ccc(Cl)c(Cl)c31)C(C#N)C1(CCNCC1)NC2=O` (stereo unspecified), the growth was 26.1% (inactive).

Regarding `COc1ccc(C2=NN(C(=O)c3cc(OC)c(OC)c(OC)c3)C(c3ccc(Cl)cc3)C2)cc1OC` (stereo unspecified), the growth was 4.27% (active).

On to `CCN(CC)CCN1CC(O)=C(c2nc(-c3ccc(Cl)cc3)cs2)C1=N`, for which the growth is 1.62% (active).

Consider `C=C(C)[C@@H]1CC=C2c3sc(-c4ccc(C)cc4)nc3C[C@@H](C)[C@]2(C)C1`, for which the growth was 97% (inactive).

Consider `COC(=O)c1c2c(c[n+]([O-])c1C)C(=O)C=CC2=O`, for which the growth was 2.05% (active).

Regarding `COc1ccc(NC(=O)CSc2nnc(-c3cc(-c4ccccc4)nc4ccccc34)n2-c2ccccc2)cc1`, the growth was 84.8% (inactive).

For the compound `COc1cc(C2CC(=O)Nc3c2c(C)nn3-c2nc3ccccc3[nH]2)cc2c1OCC(=O)N2` (stereo unspecified), the growth was 89.3% (inactive).

With `Cc1cc(Cl)nc(NCc2cc(Nc3ccnc4cc(Cl)ccc34)ccc2F)n1`, the growth was 26.9% (inactive).

In the case of `COc1ccc2c(c1)[nH]c(=O)c1c3cccnc3cn21`, the growth was 17.4% (inactive).

Consider `Cc1ccc(Cc2cnc(NC(=O)c3ccc4noc(-c5ccccc5)c4c3)s2)cc1`, for which the growth was 91.2% (inactive).

`CC1=CN2C(=O)C3C4=C(CCCC4)SC3N=C2CN1c1c(C)cccc1C` (stereo unspecified): the growth is 45.8% (inactive).

On to `Cc1ccc2[nH]c(=O)c3c(c2c1)OC(N)=C(C#N)C31c2cc(Br)ccc2-c2ccc(Br)cc21`, for which the growth was 60.7% (inactive).

Take `CS(=O)(=O)c1ccc(Nc2nc(N[C@H]3CCCC[C@H]3N)nc3cc[nH]c(=O)c23)cc1`: the growth was 10.9% (inactive).

Consider `O=C(NCCCNc1cc(-c2cn(-c3ccccc3)nc2-c2cccc(O)c2)ccn1)c1cccc(O)c1`, for which the growth is 7.59% (active).

For `COc1ccc(C(=O)COc2ccc(/C=C3\Oc4ccccc4C3=O)cc2)cc1`, the growth is 101% (inactive).

Turning to `Cc1ccc(C2SCC(=O)N2Cc2ccccc2)cc1` (stereo unspecified), the growth is 110% (inactive).

Regarding `Cc1cccc(Cc2cnc(NC(=O)/C=C/c3ccco3)s2)c1`, the growth is 8.09% (active).

`CN(C)CCNc1nc2ccccc2c2c1c1c(n2Cc2ccccc2)-c2ccccc2C1=O`: the growth is -57.9% (active).

For `Cc1occc1-c1n[nH]c(=S)n1N1C(=O)CSC1=S`, the growth was 103% (inactive).

Regarding `Cc1cccc(NC(=O)CSc2nc3ccccc3[nH]2)c1`, the growth was 102% (inactive).

On to `Cc1ccccc1NC(=O)N/C(N)=N/c1nc(C)c(C)s1`, for which the growth was 9.17% (active).

`NNC(=O)c1nc(N)n(-c2ccc(S(N)(=O)=O)cc2)n1`: the growth was 96.5% (inactive).

With `COc1cc(CCC[P+](c2ccccc2)(c2ccccc2)c2ccccc2)cc2c1OCO2`, the growth was 21.8% (inactive).

For the compound `O=C1/C(=C2/C=Nc3ccccc32)N(O)c2ccccc21`, the growth was 19.6% (inactive).

On to `COc1ccccc1N1C(=O)/C(=C/C2=Cc3ccccc3OC2)SC1=S`, for which the growth is 75% (inactive).

As to `C=CCn1c(C)nc2cc(Nc3nc(Cl)nc4ccccc34)ccc21`, the growth was 74.8% (inactive).

In the case of `COc1cc(/C=C/C(=O)c2c(C)nc3ccccc3c2C)ccc1OCCCN1CCN(C(=O)c2ccco2)CC1`, the growth was 59.7% (inactive).

As for `Cn1cc(-c2csc(-c3ccccc3)n2)c2cccnc21`, the growth is 1.43% [100 µM] (active).

`N=C(N)c1ccc(-c2ccc(-c3cncc4ccccc34)s2)s1`: the growth was -59.4% (active).

For `CC(C)CC(NC(=O)CN(Cc1ccccc1)S(C)(=O)=O)C(=O)O` (stereo unspecified), the growth was 78% (inactive).

For another assay, the system named is MALME-3M melanoma. The description is as above. The note with it: 10 µM unless noted.
With `Cc1ccc(Cl)cc1NC(=O)c1cc2ccccc2cc1O`, the growth was -32.6% (active).

With `COc1ccc(NC(=O)CSc2nc(C)c(C(C)=O)n2-c2ccc([N+](=O)[O-])cc2)cc1`, the growth is 91.3% (inactive).

Turning to `O=C(NC(Cc1nnc2n(Cc3ccccc3)c(=O)c3c4c(sc3n12)CCCC4)c1ccc(Cl)cc1)c1ccccc1` (stereo unspecified), the growth was 75.4% (inactive).

As for `COc1cc(C2CC(=O)Nc3c2c(C)nn3-c2nc3ccccc3[nH]2)c(OC)c(OC)c1OC` (stereo unspecified), the growth is 55.1% (inactive).

As to `Cn1c(-c2c(N)n(Cc3ccc(C(F)(F)F)cc3)c3nc(C#N)c(C#N)nc23)nc2ccccc21`, the growth is -23.9% (active).

For `N#Cc1c(-c2ccccc2)cc(-c2ccc(Nc3nc(Nc4ccc(F)cc4)nc(Nc4ccc(F)cc4)n3)cc2)nc1N`, the growth was 80.6% (inactive).

On to `Cc1c(O)cc(-c2cnc(N/N=C\c3ccc(Cl)cc3)s2)c(O)c1C`, for which the growth was 107% (inactive).

In the case of `COc1ccc2c(c1)O/C(=C\c1cccc(OCC(=O)Nc3nc4ccccc4s3)c1)C2=O`, the growth was -43.8% (active).

For `Cn1c2c(c3ccc(Cl)c(Cl)c31)C(C#N)C1(CCNCC1)NC2=O` (stereo unspecified), the growth is 58.1% (inactive).

Turning to `COc1ccc(C2=NN(C(=O)c3cc(OC)c(OC)c(OC)c3)C(c3ccc(Cl)cc3)C2)cc1OC` (stereo unspecified), the growth is 63.1% (inactive).

On to `CCN(CC)CCN1CC(O)=C(c2nc(-c3ccc(Cl)cc3)cs2)C1=N`, for which the growth is -44.3% (active).

As to `C=C(C)[C@@H]1CC=C2c3sc(-c4ccc(C)cc4)nc3C[C@@H](C)[C@]2(C)C1`, the growth was 104% (inactive).

On to `COC(=O)c1c2c(c[n+]([O-])c1C)C(=O)C=CC2=O`, for which the growth is -97.1% (active).

On to `COc1ccc(NC(=O)CSc2nnc(-c3cc(-c4ccccc4)nc4ccccc34)n2-c2ccccc2)cc1`, for which the growth is 88.7% (inactive).

On to `COc1cc(C2CC(=O)Nc3c2c(C)nn3-c2nc3ccccc3[nH]2)cc2c1OCC(=O)N2` (stereo unspecified), for which the growth is 117% (inactive).

Regarding `Cc1cc(Cl)nc(NCc2cc(Nc3ccnc4cc(Cl)ccc34)ccc2F)n1`, the growth is 77.2% (inactive).

In the case of `COc1ccc2c(c1)[nH]c(=O)c1c3cccnc3cn21`, the growth is 62.6% (inactive).

With `Cc1ccc(Cc2cnc(NC(=O)c3ccc4noc(-c5ccccc5)c4c3)s2)cc1`, the growth is 106% (inactive).

For `CC1=CN2C(=O)C3C4=C(CCCC4)SC3N=C2CN1c1c(C)cccc1C` (stereo unspecified), the growth is 89.7% (inactive).

As for `Cc1ccc2[nH]c(=O)c3c(c2c1)OC(N)=C(C#N)C31c2cc(Br)ccc2-c2ccc(Br)cc21`, the growth is 54.9% (inactive).

On to `CS(=O)(=O)c1ccc(Nc2nc(N[C@H]3CCCC[C@H]3N)nc3cc[nH]c(=O)c23)cc1`, for which the growth was -31.9% (active).

For `O=C(NCCCNc1cc(-c2cn(-c3ccccc3)nc2-c2cccc(O)c2)ccn1)c1cccc(O)c1`, the growth is 64.2% (inactive).

`COc1ccc(C(=O)COc2ccc(/C=C3\Oc4ccccc4C3=O)cc2)cc1`: the growth was 112% (inactive).

In the case of `Cc1ccc(C2SCC(=O)N2Cc2ccccc2)cc1` (stereo unspecified), the growth was 93.3% (inactive).

As to `Cc1cccc(Cc2cnc(NC(=O)/C=C/c3ccco3)s2)c1`, the growth is 54.8% (inactive).

On to `CN(C)CCNc1nc2ccccc2c2c1c1c(n2Cc2ccccc2)-c2ccccc2C1=O`, for which the growth was -59% (active).

Take `Cc1occc1-c1n[nH]c(=S)n1N1C(=O)CSC1=S`: the growth was 98% (inactive).

For `Cc1cccc(NC(=O)CSc2nc3ccccc3[nH]2)c1`, the growth is 105% (inactive).

For the compound `Cc1ccccc1NC(=O)N/C(N)=N/c1nc(C)c(C)s1`, the growth is 57.1% (inactive).

In the case of `NNC(=O)c1nc(N)n(-c2ccc(S(N)(=O)=O)cc2)n1`, the growth was 97.8% (inactive).

As to `COc1cc(CCC[P+](c2ccccc2)(c2ccccc2)c2ccccc2)cc2c1OCO2`, the growth is 14.6% (inactive).

Consider `O=C1/C(=C2/C=Nc3ccccc32)N(O)c2ccccc21`, for which the growth is 56.3% (inactive).

Take `COc1ccccc1N1C(=O)/C(=C/C2=Cc3ccccc3OC2)SC1=S`: the growth was 92.9% (inactive).

As for `C=CCn1c(C)nc2cc(Nc3nc(Cl)nc4ccccc34)ccc21`, the growth is 122% (inactive).

Take `COc1cc(/C=C/C(=O)c2c(C)nc3ccccc3c2C)ccc1OCCCN1CCN(C(=O)c2ccco2)CC1`: the growth is 68.3% (inactive).

Consider `Cn1cc(-c2csc(-c3ccccc3)n2)c2cccnc21`, for which the growth was -44.2% [100 µM] (active).

For `N=C(N)c1ccc(-c2ccc(-c3cncc4ccccc34)s2)s1`, the growth is -59.1% (active).

For the compound `CC(C)CC(NC(=O)CN(Cc1ccccc1)S(C)(=O)=O)C(=O)O` (stereo unspecified), the growth is 98.8% (inactive).
